Our source for the activity change values is PubChem BioAssay AID743279 (National Center for Advancing Translational Sciences (NCATS), 2014).

Out of some 360,000 compounds screened, about 17,000 (4.7%) were called active. Not shown: some 5% with an inconclusive outcome. The list comes from a sample in which actives are over-represented; it also holds similar structures and randomly drawn compounds. Values without a mark were called inactive. No stated cut-off is given here; in the data, active means activity change below about -50%; inconclusive means mostly about -30% to -49%; inactive means weaker than that.
On the % scale 0 is the no-effect control and ±100 the full control effect.

This experiment can be described thus: qHTS for Inhibitors of Inflammasome Signaling: IL-1-beta AlphaLISA Primary Screen. The note with it: THP-1 LPS/ATP IL-1B secretion, 16 h; at 57.5 µM, stronger effect = lower value. Summed up:
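THP-1 cells pretreated 1 hr with compounds (up to 57.5 uM final), then stimulated with LPS (250 ng/mL final) plus ATP (1.25 mM final); secreted IL-1B measured by AlphaLISA after 16 hr, decreased signal indicating inhibition.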
In the case of `CC(C)OC(=O)CC(=O)CC(O)c1cccc([N+](=O)[O-])c1` (stereo unspecified), the activity change is 19.7%.
On to `CCn1ccnc1CN(C)C(=O)c1cc(COc2ccc(-n3cncn3)cc2)on1`, for which the activity change was 21.7%.
Regarding `CCc1nc2ccc(C(=O)N(C)CCN(C)C)cn2c1N(CC)CCOC`, the activity change is -19.3%.
`Cn1c(=N)n(CC(O)c2cccs2)c2ccccc21` (stereo unspecified): the activity change is 0%.
The result for `Cc1cccc(-n2ncc(Cl)c(Cl)c2=O)c1` reads -100% (active).
Then `Cn1c(CCN2CCN(c3ccccn3)CC2)nc2cc(NS(=O)(=O)c3ccc(F)cc3)ccc21`, with -12.9%; and `O=C(Nc1cccc([N+](=O)[O-])c1)c1ccc2c(c1)OCO2`, with -4.35%.
Regarding `CC1(C(=O)NS(=O)(=O)c2cccc(OC(F)F)c2)CCN1C(=O)COc1ccc(Cl)cc1` (stereo unspecified), the activity change is 48.6%.
As to `Cc1ccc(OCc2nc(C#N)c(N3CCCC3)o2)cc1`, the activity change is -58.3% (active).
As for `CC(=O)NC(Cc1c[nH]c2ccccc12)C(=O)O` (stereo unspecified), the activity change is 35%.
In the case of `CCc1nc2c(OCCOc3ccc(F)cc3)cccn2c1N(C)C(=O)c1ccccc1F`, the activity change is -11.7%.
Turning to `Cc1cccc(C)c1NC(=O)N1CC(C)OC(C)C1` (stereo unspecified), the activity change is -6.92%.
With `O=S1(=O)CC(N2CCN(CCO)CC2)CN1Cc1cn(Cc2ccc(Cl)cc2)nn1` (stereo unspecified), the activity change was 0%.
`Cc1cc(=O)c2ccc(NC(=O)c3ccccc3)cc2[nH]1`: the activity change was -15.4%.
Then `O=C(CN1CCC(O)(c2ccccc2)CC1)Nc1ccc2c(c1)OCCO2`, with -25.5%; and `CCN(CC)c1ccc(NC(=O)c2ccc(=O)[nH]c2)cc1S(=O)(=O)Nc1ccc(OC)cc1`, with -3.18%.
The result for `C#CCOCCOCCOCCNc1nc(N2CCN(C(=O)CCCCCCCCCCNC(=O)[C@H](CCCCN)n3cc(C)nn3)CC2)nc(N2CCN(C(=O)CCCCCCCCCCNC(=O)[C@H](CO)n3cc(CCCSC)nn3)CC2)n1` reads -81.7% (active); that for `CSc1ncnc2c1ncn2CCCNCC(C)c1ccccc1` (stereo unspecified), 17.6%; that for `CCCNC(=O)C1(C)CCN(C(=O)c2cc(F)ccc2C)C1` (stereo unspecified), 34.1%.
Then `COc1cccc(CC(=O)Nc2nc(-c3ccc(OC)c(OC)c3)cs2)c1`, with -50.3% (active); and `CCCCOCCCNC(=O)C[C@@H]1C[C@@]2(C(=O)OCC)CCCC=C2N(CCC2=CCCCC2)C1=O`, with -27.8%; and `CCOc1ccc(C(O)Cc2nc3ccccc3n2C)cc1` (stereo unspecified), with -16%.
In the case of `OC[C@H]1O[C@@H](c2nc(-c3nc(-c4ccc(F)cc4)no3)cs2)[C@H](O)[C@@H](O)[C@H]1O`, the activity change was 2.39%.
The result for `Cc1nc2c(OCC(=O)C(C)(C)C)cccn2c1N(C)Cc1cccs1` reads -25.2%; that for `O=C(CSc1ncn[nH]1)Nc1ccc(Br)cc1Br`, -53.6% (active); that for `O=C(NCCN1CCOCC1)Nc1cccc(Cl)c1`, 2.78%.
Then `O=C(C1CCN(CC2CCCCC2)CC1)N1CCCC1`, with -2.85%; and `COc1cc(-c2nnc(NC(=O)CS(=O)(=O)c3ccc(Cl)cc3)o2)cc(OC)c1OC`, with -11%.
Then `COc1cc(C(=S)NC2CCCCC2)ccc1O`, with 5.59%; and `C#CCOCCOCCOCCNc1nc(N2CCN(C(=O)[C@H](CCC(=O)O)n3cc(CN)nn3)CC2)nc(N2CCN(C(=O)[C@H](CCC(=O)O)n3cc(CN)nn3)CC2)n1`, with 25.6%; and `COc1ccc(N=C2C=CC(=O)O2)cc1`, with 4.16%.
Regarding `Cc1ccc(-c2nc(CSCC(=O)NC3CCN(Cc4ccccc4)CC3)c(C)o2)cc1`, the activity change was -64.8% (active).
As for `COc1cccc(N(C(=O)c2snc(C(N)=O)c2N)C(C(=O)NCC2CCCO2)c2c[nH]c3ccccc23)c1` (stereo unspecified), the activity change is -66.5% (active).
The result for `O=C(OCc1cn([C@H]2C[C@H](c3ccccc3)N(C(=O)c3cccs3)C[C@@H]2O)nn1)c1ccccc1` reads 9.57%.
The result for `CC(=O)Nc1ccc2c3c(ccc([N+](=O)[O-])c13)CC2` reads 18.1%; that for `COc1ccc(-c2coc3c(C(=O)NC(C)C)cccc23)c(C)c1`, -10.6%.
Regarding `CCn1c2ccccc2c2cc(NC(=O)C/C(C)=N/NC(=O)c3ccccc3N)ccc21`, the activity change is 25.4%.
Then `O=C1CC[C@@H](C(=O)N2CSC[C@@H]2C(=O)Nc2ccc(C(F)(F)F)cc2)N1`, with -1.13%.
Then `CC(=O)c1cccc(-c2cnc3c(NC=O)cc(-c4cccc(C(=O)N(C)C)c4)cn23)c1`, with 107%; and `CCOCCCN(C)C1CCN(C(=O)c2oc3ccccc3c2NC(=O)COc2cccc(C)c2)CC1`, with -84% (active); and `O=C(NC(=S)NC1CCCCC1)c1ccc(Cl)cc1`, with -21%.
The result for `CCc1nc2ccc(C(=O)Nc3cccc(OC)c3)cn2c1N(CCC(C)C)CCN(C)C` reads 30.7%; that for `CN(C(=O)CCN1C(=O)/C(=C/c2ccccc2F)SC1=S)C1CCS(=O)(=O)C1` (stereo unspecified), -99.1% (active).
With `COc1ccc(C(C)(O)c2nc(-c3cc(F)cc(F)c3)cs2)cc1` (stereo unspecified), the activity change is 42.9%.
Then `COc1ccccc1-n1c(SCC(=O)Nc2ccc(Cl)cc2)nc(O)c(Cc2ccccc2)c1=O`, with 0%.
Then `COc1ccc(/C=C2\SC(=S)N(CCC(=O)N3CCOCC3)C2=O)cc1OC`, with -10.5%.
Take `CCOC(=O)c1c(C(C#N)C#N)cc(C)nc1C`: the activity change was 17.2%.
For `O=[N+]([O-])c1cc(S(=O)(=O)NCCc2ccccn2)ccc1Cl`, the activity change was -65.1% (active).
The result for `CCOC(=O)c1ccc2[nH]c(C)c(CN3CCN(C)CC3)c(=O)c2c1` reads 13.2%.
Then `COc1ccc(N)cc1NC(=O)CN1CCOCC1`, with 3.53%.
Then `CC1(C(=O)Nc2ccc3c(c2)OCCO3)CSCC(=O)N1CCOc1ccccc1` (stereo unspecified), with -3.47%; and `CC(=O)Nc1cc(-c2ccc(N3CCN(C)CC3)cc2)cn2c(-c3ccc(F)cc3)cnc12`, with -91.8% (active); and `Clc1ccc(Nc2ccc3ccccc3n2)cc1`, with -15.6%.
`Cc1ccc(Cc2c(-c3ccccc3)nc3ccc(Cl)cn23)cc1`: the activity change is 1.06%.
Then `COc1ccc(Cl)cc1C=CC=NNC(=O)c1ccncc1`, with -5.27%; and `O=C1NC[C@@H](c2ccccc2)OC(=O)[C@H](Cc2ccc(F)cc2)CC/C=C/C[C@H]1CC(=O)N(CCO)Cc1ccccc1`, with -57.4% (active).
For `Cc1ccc2nc(NC(=O)CSc3nc(=O)n(CCCN(C)C)c4c3CCC4)sc2c1`, the activity change is -21.5%.
For the compound `CC(C)CCC(=O)Nc1cc(S(=O)(=O)N2CCOCC2)ccc1N1CCCC1`, the activity change is -21.6%.
On to `CCOc1ccc(OCc2ccc(C(=O)N(C)c3ccccc3)o2)cc1`, for which the activity change is -7.29%.
For `COc1cccc(C(=O)Nc2ccc3nc4n(c(=O)c3c2)CCCCC4)c1`, the activity change is 5.21%.
Take `CCN(C(=O)Nc1cccc2ccccc12)c1ccccc1`: the activity change is 12.7%.
Then `O=C(Nc1ccccc1C(=O)N1CCOCC1)c1ccc(Cl)cc1`, with 12.7%; and `Cc1cccc2cc(CN(Cc3ccc4c(c3)OCO4)Cc3nnnn3C3CCCC3)c(=O)[nH]c12`, with -54.8% (active).
As for `CC1(C(=O)O)CCCN(C(=O)/C=C/c2ccccc2)C1` (stereo unspecified), the activity change is 17.4%.
With `CCOC(=O)c1ccn(S(=O)(=O)c2ccc(C)cc2)c1-c1ccccc1`, the activity change was 40.2%.
For the compound `NC(=O)Cc1ccc2sc(-c3ccccc3)nc2c1`, the activity change is -14.8%.
`COc1cc(OC)cc(-c2nnc(N(C)C(=O)c3ccncc3)s2)c1`: the activity change is -18.8%.
Then `O=C(/C=C(O)/C=C/c1ccc(O)cc1)/C=C/c1ccc(O)cc1`, with -22.4%; and `c1ccc(-c2nnc(N3CCOCC3)c3ccccc23)cc1`, with -6.84%.
In the case of `CCCC(=O)N1CCC1(C)C(=O)NCc1ccc(SC)cc1` (stereo unspecified), the activity change is 21.3%.
For `Nc1cccc(-c2cc(-c3ccccc3)nc(-c3cccc(N)c3)n2)c1`, the activity change is -9.31%.
The result for `COc1ccc(-c2ccc(CN3C(C(C)C)C(=O)N(Cc4cn(CC5CCCCC5)nn4)CCS3(=O)=O)cc2)cn1` (stereo unspecified) reads -2.84%; that for `CC1CC(NC(=S)N(C)C)CC(C)(C)C1` (stereo unspecified), 31.1%; that for `COCCNc1nc(NCc2ccc(NC(C)=O)cc2)c2sccc2n1`, 29.5%.
Then `CC(=O)c1ccc(NC(=O)C(C)NCc2ccc(Cl)cc2)cc1` (stereo unspecified), with -14.8%; and `O=C(CSc1ncn[nH]1)Nc1nsc(-c2ccccc2)n1`, with 10.9%; and `COc1ccc(NC(=O)CSc2ncnc3[nH]ncc23)cc1`, with -51% (active).
The result for `CCOC(=O)N1CCN(C(=O)C[C@@H]2C[C@@]3(C(=O)OC)CCCCC=C3N(CCC3=CCCCC3)C2=O)CC1` reads -20.9%; that for `CC(C)c1cccc(C(C)C)c1Nc1cn[nH]c1`, -1.8%.
Turning to `Nc1nc(NCC2CCCO2)nc(Nc2ccccc2F)c1[N+](=O)[O-]` (stereo unspecified), the activity change is 0%.
The result for `CCN1C(=O)[C@H]2[C@@H](c3ccccc3)N[C@]3(CCCN(Cc4ccc(C)cc4)C3=O)[C@H]2C1=O` reads -7.34%; that for `COc1ccc(Sc2ccc(NC(=O)c3cccc(Cl)c3)cc2C#N)cc1`, -1.44%.
Turning to `CC1CN(C(=O)c2ccc3c(c2)OCO3)OC(c2ccccc2)O1` (stereo unspecified), the activity change was -0.281%.
As to `O=C(c1ccc2c(c1)C(=O)N(Cc1ccncc1)C2=O)N1CCN(S(=O)(=O)c2ccc(OC(F)(F)F)cc2)CC1`, the activity change is 8.07%.
Then `COc1ccc(CN(C)C(=O)c2cc(-c3ccc(C)cc3C)nc3ccccc23)c(OC)c1OC`, with -84.9% (active).
Then `CC(=O)NCCC(=O)Nc1nc(-c2ccc3c(c2)OCCO3)cs1`, with 15.5%.
